In all, about 5,500 compounds went through this assay and about 2,000 (36%) were called active. About 18% were inconclusive and are not listed. The list shows a part of the results. Unmarked numbers belong to inactive results. Cut-off read from the data, not from the text of the source: active = normalized growth mostly below about 0.91 (no sharp cut-off); inconclusive = no clear call, values can overlap the other calls; inactive = mostly above about 0.92.
Assay: chemical genetic growth profiling, strain panel (AID 1159580);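 note: tested at 20 µM; growth read once vehicle control cultures reached saturation at 30 °C; 1 = growth at the plate median or of vehicle wells; lower values mean less growth of the strain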
Details: S. cerevisiae deletion strains, growth OD
[1] = locus YJL095W, strain BCK1, active compounds read low

Compound: C[C@]12C=CC(=O)C=C1CCC1C2[C@@H](O)C[C@@]2(C)C1CC[C@]2(O)C(=O)COC(=O)CCC(=O)O (stereo partly specified)
- normalized growth (locus YHR030C, strain SLT2, active compounds read low): 0.969
- normalized growth (locus YHR079C, strain IRE1, active compounds read low): 0.968
- normalized growth [1]: 1
- normalized growth (locus YJR066W, strain TOR1, active compounds read low): 0.931
- normalized growth (locus YLR113W, strain HOG1, active compounds read low): 1
- normalized growth (locus YNL183C, strain NPR1, active compounds read low): 0.931
- normalized growth (locus YOR231W, strain MKK1, active compounds read low): 0.979
- normalized growth (locus YPL256C, strain CLN2, active compounds read low): 0.963

Compound: CC(C1OC(C)(C)C(O)C1O)[C@@H]1CC[C@]2(C)C3=CCC4C(C)(C)C(=O)CC[C@]4(C)C3CC[C@@]12C (stereo partly specified)
- normalized growth (locus YAL013W, strain DEP1, active compounds read low): 0.979
- normalized growth (locus YAL021C, strain ccr4, active compounds read low): 1.02
- normalized growth (locus YAL026C, strain drs2, active compounds read low): 0.987
- normalized growth (locus YAL030W, strain snc1, active compounds read low): 1
- normalized growth (locus YBL061C, strain skt5, active compounds read low): 0.978
- normalized growth (locus YBR009C, strain hhf1, active compounds read low): 0.946
- normalized growth (locus YBR021W, strain FUR4, active compounds read low): 1.06
- normalized growth (locus YBR023C, strain chs3, active compounds read low): 0.985
- normalized growth (locus YBR171W, strain sec66, active compounds read low): 0.985
- normalized growth (locus YBR229C, strain ROT2, active compounds read low): 1.02
- normalized growth (locus YBR231C, strain swc5, active compounds read low): 0.971
- normalized growth (locus YBR279W, strain paf1, active compounds read low): 0.995
- normalized growth (locus YCL011C, strain gbp2, active compounds read low): 0.981
- normalized growth (locus YCL016C, strain dcc1, active compounds read low): 0.989
- normalized growth (locus YCL029C, strain bik1, active compounds read low): 1.01
- normalized growth (locus YCL061C, strain MRC1, active compounds read low): 0.995
- normalized growth (locus YCL069W, strain vba3, active compounds read low): 0.994
- normalized growth (locus YCR088W, strain abp1, active compounds read low): 1
- normalized growth (locus YDL005C, strain med2, active compounds read low): 0.968
- normalized growth (locus YDL035C, strain GPR1, active compounds read low): 0.931
- normalized growth (locus YDL040C, strain nat1, active compounds read low): 0.976
- normalized growth (locus YDL074C, strain BRE1, active compounds read low): 0.845
- normalized growth (locus YDL101C, strain DUN1, active compounds read low): 0.989
- normalized growth (locus YDL134C, strain PPH21, active compounds read low): 0.951
- normalized growth (locus YDL192W, strain arf1, active compounds read low): 0.983
- normalized growth (locus YDR001C, strain nth1, active compounds read low): 0.999
- normalized growth (locus YDR069C, strain doa4, active compounds read low): 0.985
- normalized growth (locus YDR101C, strain arx1, active compounds read low): 0.973
- normalized growth (locus YDR137W, strain rgp1, active compounds read low): 1.02
- normalized growth (locus YDR159W, strain sac3, active compounds read low): 0.898
- normalized growth (locus YDR162C, strain NBP2, active compounds read low): 0.958
- normalized growth (locus YDR195W, strain ref2): 1.05
- normalized growth (locus YDR297W, strain sur2, active compounds read low): 0.981
- normalized growth (locus YDR318W, strain mcm21, active compounds read low): 1
- normalized growth (locus YDR334W, strain swr1, active compounds read low): 0.987
- normalized growth (locus YDR335W, strain msn5, active compounds read low): 0.999
- normalized growth (locus YDR388W, active compounds read low): 1.03
- normalized growth (locus YDR392W, strain spt3, active compounds read low): 0.838
- normalized growth (locus YDR502C, strain sam2, active compounds read low): 0.989
- normalized growth (locus YEL003W, strain gim4, active compounds read low): 0.937
- normalized growth (locus YEL037C, strain rad23, active compounds read low): 0.983
- normalized growth (locus YEL061C, strain CIN8 (second series), active compounds read low): 0.99
- normalized growth (locus YER015W, strain faa2, active compounds read low): 0.992
- normalized growth (locus YER016W, strain bim1, active compounds read low): 0.99
- normalized growth (locus YER110C, active compounds read low): 1.03
- normalized growth (locus YER111C, strain swi4, active compounds read low): 0.999
- normalized growth (locus YER155C, strain BEM2 (second series), active compounds read low): 0.924
- normalized growth (locus YER155C, strain BEM2, active compounds read low): 1.07
- normalized growth (locus YER167W, strain BCK2, active compounds read low): 1.01
- normalized growth (locus YFR010W, strain ubp6, active compounds read low): 0.973
- normalized growth (locus YGL078C, strain dbp3, active compounds read low): 1.03
- normalized growth (locus YGL086W, strain mad1, active compounds read low): 1.03
- normalized growth (locus YGL167C, strain pmr1, active compounds read low): 0.977
- normalized growth (locus YGL173C, strain kem1, active compounds read low): 0.976
- normalized growth (locus YGL227W, strain vid30, active compounds read low): 0.99
- normalized growth (locus YGL240W, strain doc1, active compounds read low): 0.896
- normalized growth (locus YGL248W, strain PDE1, active compounds read low): 0.97
- normalized growth (locus YGL253W, strain hxk2, active compounds read low): 0.922
- normalized growth (locus YGR078C, strain PAC10, active compounds read low): 0.91
- normalized growth (locus YGR135W, strain pre9, active compounds read low): 1.01
- normalized growth (locus YGR252W, strain gcn5, active compounds read low): 0.77
- normalized growth (locus YHR013C, strain ard1, active compounds read low): 0.966
- normalized growth (locus YHR027C, strain rpn1, active compounds read low): 1.02
- normalized growth (locus YHR079C, strain IRE1 (second series), active compounds read low): 1.03
- normalized growth (locus YHR094C, strain hxt1, active compounds read low): 1.03
- normalized growth (locus YHR129C, strain ARP1, active compounds read low): 1
- normalized growth (locus YHR142W, strain chs7, active compounds read low): 0.919
- normalized growth (locus YHR200W, strain rpn10, active compounds read low): 1.01
- normalized growth (locus YIL066C, strain RNR3, active compounds read low): 0.887
- normalized growth (locus YIL073C, strain SPO22, active compounds read low): 0.99
- normalized growth (locus YIL125W, strain kgd1, active compounds read low): 1.03
- normalized growth (locus YIR030C, strain dcg1, active compounds read low): 1.04
- normalized growth (locus YJL092W, strain hpr5, active compounds read low): 1
- normalized growth (locus YJL095W, strain BCK1 (second series), active compounds read low): 1
- normalized growth [1]: 0.904
- normalized growth (locus YJL115W, strain asf1, active compounds read low): 0.985
- normalized growth (locus YJL129C, strain trk1, active compounds read low): 0.949
- normalized growth (locus YJL134W, strain LCB3, active compounds read low): 1.04
- normalized growth (locus YJL154C, strain vps35, active compounds read low): 1.01
- normalized growth (locus YJL164C, strain tpk1, active compounds read low): 0.983
- normalized growth (locus YJL166W, strain qcr8, active compounds read low): 0.917
- normalized growth (locus YJL168C, strain set2, active compounds read low): 1.03
- normalized growth (locus YJL187C, strain SWE1 (second series), active compounds read low): 0.958
- normalized growth (locus YJL187C, strain SWE1, active compounds read low): 0.999
- normalized growth (locus YKL068W, active compounds read low): 1.02
- normalized growth (locus YKL085W, strain MDH1 (second series), active compounds read low): 1.05
- normalized growth (locus YKL085W, strain MDH1, active compounds read low): 1.05
- normalized growth (locus YKL160W, strain elf1, active compounds read low): 0.972
- normalized growth (locus YKL190W, strain CNB1, active compounds read low): 1.03
- normalized growth (locus YKR001C, strain vps1, active compounds read low): 1.01
- normalized growth (locus YKR026C, strain gcn3, active compounds read low): 0.996
- normalized growth (locus YKR091W, strain srl3, active compounds read low): 0.995
- normalized growth (locus YLL001W, strain dnm1, active compounds read low): 1
- normalized growth (locus YLL026W, active compounds read low): 0.997
- normalized growth (locus YLL041C, strain sdh2, active compounds read low): 0.992
- normalized growth (locus YLR027C, strain aat2, active compounds read low): 0.973
- normalized growth (locus YLR039C, strain RIC1, active compounds read low): 1.06
- normalized growth (locus YLR058C, strain SHM2, active compounds read low): 0.987
- normalized growth (locus YLR102C, strain apc9, active compounds read low): 1.03
- normalized growth (locus YLR221C, strain rsa3, active compounds read low): 0.936
- normalized growth (locus YLR258W, strain gsy2, active compounds read low): 0.983
- normalized growth (locus YLR262C, strain YPT6 (second series), active compounds read low): 0.979
- normalized growth (locus YLR262C, strain YPT6, active compounds read low): 1.06
- normalized growth (locus YLR268W, strain sec22, active compounds read low): 0.94
- normalized growth (locus YLR320W, strain mms22, active compounds read low): 0.877 (active)
- normalized growth (locus YLR342W, strain FKS1, active compounds read low): 0.923
- normalized growth (locus YLR357W, strain rsc2, active compounds read low): 0.947
- normalized growth (locus YLR370C, strain arc18, active compounds read low): 0.988
- normalized growth (locus YLR371W, strain rom2, active compounds read low): 1.03
- normalized growth (locus YLR384C, strain iki3, active compounds read low): 0.991
- normalized growth (locus YLR418C, strain cdc73, active compounds read low): 0.79 (active)
- normalized growth (locus YML016C, strain PPZ1, active compounds read low): 1.03
- normalized growth (locus YML032C, strain rad52, active compounds read low): 0.956
- normalized growth (locus YML120C, strain ndi1, active compounds read low): 0.995
- normalized growth (locus YML124C, strain tub3, active compounds read low): 1.04
- normalized growth (locus YMR058W, strain fet3, active compounds read low): 0.978
- normalized growth (locus YMR078C, strain ctf18, active compounds read low): 1.02
- normalized growth (locus YMR125W, strain sto1, active compounds read low): 1.01
- normalized growth (locus YMR129W, active compounds read low): 0.996
- normalized growth (locus YMR205C, strain PFK2, active compounds read low): 0.95
- normalized growth (locus YMR223W, strain ubp8, active compounds read low): 0.987
- normalized growth (locus YMR231W, strain pep5, active compounds read low): 0.949
- normalized growth (locus YMR307W, strain GAS1, active compounds read low): 0.775
- normalized growth (locus YNL067W, strain RPL9B, active compounds read low): 0.999
- normalized growth (locus YNL071W, strain lat1, active compounds read low): 0.906 (active)
- normalized growth (locus YNL153C, strain GIM3, active compounds read low): 0.97
- normalized growth (locus YNL209W, strain ssb2, active compounds read low): 0.995
- normalized growth (locus YNL233W, strain BNI4, active compounds read low): 0.867 (active)
- normalized growth (locus YNL248C, strain rpa49, active compounds read low): 0.973
- normalized growth (locus YNL250W, strain rad50, active compounds read low): 1.04
- normalized growth (locus YNL271C, strain bni1, active compounds read low): 1.02
- normalized growth (locus YNL298W, strain CLA4, active compounds read low): 0.973
- normalized growth (locus YNL307C, strain MCK1, active compounds read low): 0.942
- normalized growth (locus YNL322C, strain KRE1 (second series), active compounds read low): 0.975
- normalized growth (locus YNL322C, strain KRE1, active compounds read low): 1.04
- normalized growth (locus YNR049C, strain mso1, active compounds read low): 0.982
- normalized growth (locus YNR052C, strain pop2, active compounds read low): 1.01
- normalized growth (locus YOL006C, strain TOP1, active compounds read low): 0.88
- normalized growth (locus YOL012C, strain htz1): 0.776
- normalized growth (locus YOL147C, strain pex11, active compounds read low): 0.999
- normalized growth (locus YOR001W, strain rrp6, active compounds read low): 0.97
- normalized growth (locus YOR061W, strain CKA2, active compounds read low): 1.01
- normalized growth (locus YOR069W, strain VPS5, active compounds read low): 1.03
- normalized growth (locus YOR070C, strain gyp1, active compounds read low): 0.997
- normalized growth (locus YOR080W, strain dia2, active compounds read low): 0.979
- normalized growth (locus YOR083W, strain WHI5, active compounds read low): 0.972
- normalized growth (locus YOR106W, strain vam3, active compounds read low): 0.961
- normalized growth (locus YOR136W, strain idh2, active compounds read low): 1.01
- normalized growth (locus YOR144C, strain elg1, active compounds read low): 1.01
- normalized growth (locus YOR184W, strain ser1, active compounds read low): 0.868 (active)
- normalized growth (locus YOR265W, strain rbl2, active compounds read low): 0.991
- normalized growth (locus YOR270C, strain vph1, active compounds read low): 0.821
- normalized growth (locus YOR290C, strain snf2, active compounds read low): 0.942
- normalized growth (locus YOR316C, strain cot1, active compounds read low): 1.03
- normalized growth (locus YPL051W, strain arl3, active compounds read low): 0.94
- normalized growth (locus YPL078C, strain atp4, active compounds read low): 1
- normalized growth (locus YPL106C, strain sse1, active compounds read low): 1.08
- normalized growth (locus YPL240C, strain hsp82, active compounds read low): 0.991
- normalized growth (locus YPR119W, strain clb2, active compounds read low): 1.04
- normalized growth (locus YPR141C, strain kar3, active compounds read low): 1.04
- normalized growth (locus YPR163C, strain tif3, active compounds read low): 0.965
- normalized growth (locus YPR167C, strain met16, active compounds read low): 1.03
- normalized growth (strain wtn01, active compounds read low): 0.956
